Assay outcomes: PubChem BioAssay, National Center for Advancing Translational Sciences (NCATS)
A selection: hits, their analogues and other compounds. The true share with any hit is near 20%.
Cycloheximide cs: counter-screen hit for Shiga toxin inhibitors, cycloheximide; cell reporter, cycloheximide protein synthesis inhibition counterscreen; max response, %; 300,000 tested, 12% active; in the data active means max response mostly above about 13%, no sharp cut-off; inactive means mostly below about 14%; further: read at 38.3 µM for the half of the compounds with a filed dose
HCMV inh: inhibitors of human cytomegalovirus | HFF cells, HCMV-luciferase reporter, 72 h; hits give low values | activity change, negative = inhibition, % at 57.5 µM | 410,000 tested, 4.5% active | AID 1259415; in the data active means activity change below about -60%; inconclusive means no clear call, values can overlap the other calls; inactive means above about -39%
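Two compound doses tested in HFFs infected with HCMV-luciferase, MOI 1 PFU/cell, 72 h at 37C. Lysate luminescence read with OneGlo; data normalized against buffer-only and 10uM Salinomycin inhibitor controls.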
Pf growth 48h: inhibits P. falciparum growth in the first generation, 48 h | P. falciparum luciferase growth in erythrocytes, 48 h | Potency, µM (series often up to 28.7 µM), most hits filed as inhibitors | 310,000 tested, 5.9% active | AID 504832
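First compound was added to culture medium, then infected red cells at 0.1% parasitemia and 2% hematocrit (final). After incubation at 37 C under 5% CO2, luciferase detection reagent was dispensed and light output recorded.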
Pf growth 96h: P. falciparum growth inhibition at 96 hour, primary screen for plastid delayed-death inhibitors; Potency, µM (titrated, usually from 28.7 µM), actives largely listed as inhibitors; AID 504834; 320,000 tested, 6.9% active; P. falciparum luciferase reporter growth, 96 h
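Delayed-death screen, second-generation endpoint: infected erythrocytes, 2% hematocrit, 0.05% parasitemia final; 96 hours at 37 C, 5% CO2; luciferase detection reagent; luminescence decrease equals reduced growth.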
Shiga toxin inh: Shiga toxin inhibition; inhibition, % at 38.7 µM; Vero cells, Shiga toxin protein synthesis inhibition reporter; AID 2315; 290,000 tested, 9.2% active; in the data active means inhibition mostly above about 28%, no sharp cut-off; inactive means mostly below about 43%
Hits are given with their value; . = inactive; ? = inconclusive; / = not tested or not shown; ! = repeats disagree; [ ] = dose if it differs, or a comment. Unless noted, the call rests on the fitted dose curve; in most records, active means well fitted inhibition curve with a large enough effect; inconclusive means small, poorly fitted or top-dose-only effect, or another doubt; inactive means no such curve, though single readings can be large or run the other way.

SMILES	Cycloheximide cs	HCMV inh	Pf growth 48h	Pf growth 96h	Shiga toxin inh
CCOc1ccc(CCNC(=O)CCc2cn(Cc3ccc(F)cc3)c3ccccc23)cc1	/	.	/	/	/
CCCCCCC(=O)Nc1nc(C)c(-c2csc(Nc3cc(Cl)ccc3C)n2)s1	.	.	?	?	.
NC(=O)Cc1ccc(Nc2nnc(-c3ccc(O)cc3)c3ccccc23)cc1	.	?	.	?	.
CCN1CCCC1CNC(=O)c1ccc2c(c1)NC(=O)/C(=C\c1ccccc1Cl)S2 (stereo not given)	/	-63	/	/	/
O=C(Nc1cccc(C(=O)N2CCCCC2)c1)c1ccc(Cl)cc1	29	.	.	2.1µM	.
COc1ccc(Cl)cc1S(=O)(=O)N1CCCC1	.	.	/	.	.
Cc1cc(C)cc(N(CC(=O)Nc2ccc(-c3nc4ccc(C)cc4s3)cc2)S(C)(=O)=O)c1	35.6	.	.	4.15µM	77.4
O=C(Nc1nc2ccccc2s1)c1cnccn1	32	.	/	.	53
Cc1cc(C(=O)Nc2cccc3cccnc23)ccc1[N+](=O)[O-]	.	.	.	.	.
COc1ccc(Cl)cc1NC(=O)CN1CCC(n2nnc3ccccc32)CC1	.	.	?	.	.
CCC(=O)NC(c1ccc(OC)cc1)c1cc(Cl)c2cccnc2c1O (stereo not given)	.	.	.	.	.
CC(=O)c1ccc(N2CCN(S(=O)(=O)c3c(C(=O)N4CCCC4)c(C)n(C)c3C)CC2)cc1	.	.	.	.	.
CC(C)C(=O)N1CCCC1(C)C(=O)NCc1ccc(Cl)cc1 (stereo not given)	/	.	/	/	/
COc1ccccc1-n1cnc2cc(NS(=O)(=O)c3ccc(Br)cc3)ccc21	.	.	/	5.22µM	.
CCNC(=S)NNC(=O)c1cc(-c2cccc(OCC)c2)nc2ccccc12	13.7	.	?	/	.
COc1ccc(CCN=C(N)NS(=O)(=O)c2ccc(C)c(C)c2)cc1	.	.	.	.	.
CCN(C(=O)COc1ccc2ccc(=O)oc2c1)C1CCCCC1	/	.	/	/	/
N#C/C(=C\c1ccccc1)C(=O)N1CCC(C(N)=O)CC1	.	.	.	.	.
CCOC(=O)c1[nH]c2c(c1-c1ccccc1)C(=O)CC(c1ccc(OCC)cc1)C2 (stereo not given)	.	.	.	10.4µM	.
NC(=O)c1ccccc1NC(=O)COc1ccc(Cl)cc1	28.9	.	.	.	90.4
CCc1cc2c(=O)c(-c3nc4ccccc4[nH]3)coc2c(CN2CCCCC2)c1O	26.6	.	.	.	.
COc1cccc(NC(=S)NC(=O)/C=C/c2ccco2)c1	31.0	.	.	.	57.9
Cc1ccc(-n2nc(C(=O)N3CCN(c4ccc(F)cc4)CC3)c(=O)n(C)c2=O)cc1	/	.	/	/	/
C/C(=N\Nc1cc(N2CCOCC2)ncn1)c1ccccc1	28	.	.	?	30
COC(=O)c1ccc(NC(=O)c2ccc(OC(C)=O)c(OC)c2)cc1	33	.	.	.	48
SMILES	Cycloheximide cs	HCMV inh	Pf growth 48h	Pf growth 96h	Shiga toxin inh
O=C(c1cccc(NS(=O)(=O)c2cccc(C(F)(F)F)c2)c1)N1CCOCC1	.	-62	.	?	.
COc1ccc(N(CC(=O)N2CCCCCC2)S(=O)(=O)c2ccccc2[N+](=O)[O-])c(OC)c1	.	?	12µM	.	.
Cc1ccc(N(CC(C)C)S(=O)(=O)c2nnc(NC(=O)c3cccs3)s2)cc1	/	.	/	/	/
O=C(Nc1ccccn1)C(=O)N1CCCCC1	.	.	.	.	47
CCOC(=O)c1c(CS(=O)(=O)c2ccccc2)n(C)c2cc(Br)c(O)c(CN(C)C)c12	.	?	9.28µM	.	.
CSc1ccc(/C=N/n2c(C)nc3ccccc3c2=O)cc1	22.6	.	.	.	.
CNC(=S)N1N=C(c2ccc(OC)cc2)CC1c1ccc(Cl)cc1Cl (stereo not given)	.	.	11.7µM	5.86µM	.
N/C(Cc1nc(-c2ccc(Br)cc2)cs1)=N\O	26.3	.	.	?	77.7
COc1cc(NC(=O)C(C)Oc2ccccc2)ccc1NC(=O)COc1ccccc1 (stereo not given)	.	.	?	.	.
Cc1ccc(/C=N/NC(=O)c2ccc3nc[nH]c3c2)s1	.	?	.	.	.
CSc1nc2c(c(=O)n1Cc1ccccc1)SC(C)C2 (stereo not given)	.	.	11.7µM	.	.
COc1cccc(C2=NOC(C(=O)Nc3cccc(C(C)=O)c3)C2)c1OC (stereo not given)	.	.	.	/	.
COCCCNc1oc(/C=C/c2cc(OC)c(OC)c(OC)c2)nc1C#N	/	.	/	/	/
